PubChem BioAssay (NCATS)
Records with an inconclusive call do not appear. A number with no mark means an inactive call. Calls of active or inactive are those of the source. Calls follow the shape of the dose curve; as a rule, active = well fitted inhibition curve with a large enough effect; inconclusive = small, poorly fitted or top-dose-only effect; inactive = no such curve, though single readings can be large or run the other way.

assay: Primary qHTS for small molecule stabilizers of the endoplasmic reticulum resident proteome: Secreted ER Calcium Modulated Protein (SERCaMP) assay (AID 1508630); conditions: SH-SY5Y GLuc-SERCaMP (Gaussia luciferase released on ER calcium loss) secretion, thapsigargin, luminescence; series mostly up to 38.4 µM; activity change, negative = inhibition: at the top concentration
From the text: Assay Provider: Brandon K. Harvey Ph.D.
National Institute on Drug Abuse, National Institutes of Health, Baltimore, MD
Endoplasmic reticulum (ER) dysregulation is associated with human pathologies including neurodegenerative, cardiovascular, muscular, and diabetic conditions. Maintenance of ER calcium is critical for functions of the ER and its depletion can lead to loss of ER resident proteins, in a process termed exodosis. Therapeutic compounds capable of attenuating the redistribution of ER proteins under pathological conditions may slow or stop disease progression. To identify such compounds, we performed a quantitative high-throughput screen (qHTS) using the SERCaMP assay, which monitors secretion of ER resident proteins triggered by calcium depletion.
SERCaMP was initially developed as a reporter of ER calcium homeostasis using a Gaussia luciferase with a modified signal peptide and carboxy-terminus (GLuc-SERCaMP), modifications that confer secretion of the reporter in response to ER calcium depletion (Henderson et al., 2014). The assay was used to screen 9,501 compounds, including a collection of drugs approved by the FDA (US), EMA (EU), NHI (Japan), and HC (Canada) regulatory agencies (Huang et al., 2011). Since the SERCaMP reporter reflects the exodosis phenomenon (Trychta et al., 2018a), compounds identified in the screen have the potential to prevent exodosis by different mechanisms such as stabilizing ER calcium or augmenting ERS retrieval.
1. Henderson, M.J., Wires, E.S., Trychta, K.A., Richie, C.T., and Harvey, B.K. (2014). SERCaMP: a carboxy-terminal protein modification that enables monitoring of ER calcium homeostasis. Mol Biol Cell 25, 2828-2839.
2. Huang, R., Southall, N., Wang, Y., Yasgar, A., Shinn, P., Jadhav, A., Nguyen, D.T., and Austin, C.P. (2011). The NCGC pharmaceutical collection: a comprehensive resource of clinically approved drugs enabling repurposing and chemical genomics. Sci Transl Med 3, 80ps16.
3. Trychta, K.A., Back, S., Henderson, M.J., and Harvey, B.K. (2018a). KDEL Receptors Are Differentially Regulated to Maintain the ER Proteome under Calcium Deficiency. Cell Rep 25, 1829-1840 e1826.
SEQUENCE No. (1, 2, 3, etc.); […] (e.g., Cells, Incubation, Reagent, etc.); VALUE and DESCRIPTION.
1; Reagent; 5 uL; 1000 SH-SY5Y cells per wells
3; Compound; 23 nL; Control inhibitor / compound library
5; Reagent; 100 nM; Thapsigargin
7; Reagent; 1 uL; 0.5x coelenterazine
8; Detection; Luminescence; ViewLux imaging system
NOTES (numbers refer to sequence above)
1; SH-SY5Y human neuroblastoma cells stably expressing GLuc-SERCaMP (SH-SY5Y-GLuc-ASARTDL) cells were seeded in 1,536 well white tissue culture treated plates (Corning, Cat# 7464) in DMEM-high glucose-sodium pyruvate (ThermoFisher Scientific, Cat #10569) supplemented with 10% bovine growth serum (Hyclone), 10 U/ml penicillin (Gibco), 10 ug/ml streptomycin (Gibco), and 20 mM HEPES.
2; Assay plates were incubated for 5 hour at 37C in a humidified incubator containing 5% CO2.
3; qHTS libraries (23 nl, final concentrations of 1.53 uM, 7.67 uM, 38.3 uM) or controls (neutral control: DMSO, positive control: dantrolene) were added using a Kalypsis pin-tool Robotic System equipped with 1536 pinheads.
4; Cells were then incubated for 16 hours at 37C, 5% CO2.
5; Thapsigargin was added at 100 nM to deplete ER calcium stores.
6; Cells were incubated for 4 hour (37 °C, 5% CO2)
7; Gaussia luciferase in the medium was measured by adding 1 ul of 0.5x coelenterazine (final concentration 0.07x) prepared in Gaussia Luciferase Glow Assay Buffer (Pierce), without addition of the Cell Lysis Buffer Reagent.
8; Luminescence was measured using a ViewLux […] CCD imaging system (Perkin Elmer) equipped with clear filters. […] The same controls were also used for the calculation of the Z' factor, a measure of assay quality control, as previously described (Zhang et al., 1999). […]
% is scaled to controls: 0 for no effect and ±100 for the full control effect.

SMILES	activity change, negative = inhibition	outcome
CC/C=C\C/C=C\C/C=C\CCCCCCCC(=O)O	-26.6% [at 3.88 µM]	
CC(=O)Oc1cccc2c1C(=O)c1c(OC(C)=O)cc(C(=O)O)cc1C2=O	-8.25%	
O=C(O)c1ccc(NC2OC[C@@H](O)[C@H](O)[C@H]2O)cc1 (stereo not given in full)	-7.5%	
Oc1ccc(/C=C/c2cc(O)cc(O)c2)cc1		inactive
O=C(O)Cc1nn(Cc2ccc(Br)cc2F)c(=O)c2ccccc12	-16.8%	
COc1cc(C)c(/C=C/C(C)=C/C=C/C(C)=C/C(=O)O)c(C)c1C	-7.72%	
O=C1CCC(c2ccccc2)(C2CCN(Cc3ccccc3)CC2)C(=O)N1 (stereo not given)	-10.3%	
CCCCC[C@H](O)/C=C/[C@H]1[C@H](O)CC(=O)[C@@H]1CCCCCCC(=O)O	-7.33% [at 3.88 µM]	
O=C(O)CCC/C=C\C[C@@H]1[C@@H](/C=C/[C@@H](O)COc2cccc(Cl)c2)[C@H](O)C[C@@H]1O	-16.6% [at 3.88 µM]	
N[C@H](CC(=O)O)C(=O)O		inactive
Nc1ccc(N=Nc2ccccc2)c(N)n1		inactive
CC/C=C\C/C=C\C/C=C\C/C=C\C/C=C\C/C=C\CCC(=O)O		inactive
NC(=O)c1ccc[n+]([C@@H]2O[C@H](COP(=O)([O-])OP(=O)(O)OC[C@H]3O[C@@H](n4cnc5c(N)ncnc54)[C@H](O)[C@@H]3O)[C@@H](O)[C@H]2O)c1	-13.2% [at 13 µM]	
O=C(O)Cc1cc(I)c(Oc2ccc(O)c(I)c2)c(I)c1		inactive
COc1ccc2nc(NC(=O)Nc3ccccc3)sc2c1	42.6%	
NC[C@H]1O[C@H](O[C@H]2[C@H](O)[C@@H](O[C@H]3O[C@H](CO)[C@@H](O)[C@H](N)[C@H]3O)[C@H](N)C[C@@H]2N)[C@H](N)C[C@@H]1O	-16.6%	
CNC(=O)[C@H](Cc1c[nH]c2ccccc12)NC(=O)[C@@H](CC(=O)NO)CC(C)C	-12.2%	
CN(C)CCCSc1ccccc1NC(=O)/C=C/c1ccccc1	-28.9%	
CCC(C)[C@@H](N)C(=O)O (stereo not given in full)	-4.82%	
N#Cc1ccc2c(c1)N(CCCN1CCC(O)CC1)c1ccccc1S2	3.14%	
